# According to ChEMBL document CHEMBL3988442, “University of Dundee, Small-Polar-MMV Screening Library” (2021):
# The whole screen tested about 48,000 compounds, of which about 13,000 (27%) showed an effect of 50% or more. The list shows a part of the results.
# Test system: Wolbachia pipientis
# Test: Anti-Wolbachia Cell-Based Screen
# Assay type: functional
# Parameters: scale not given: in the data most compounds retested in dose-response had high values
# Conditions: 5 µM
row,Compound,Percent Effect
1,CC(C)C(=O)N1CCCC(Cc2ccccn2)C1 (stereo not given),90.21%
2,CCCn1cnnc1-c1nc2c([nH]1)CC(c1ccc(Cl)cc1)CNC2=O (stereo not given),14.47%
3,Cc1cccc(Oc2ccccc2CNC(=O)C2CCC(=O)NC2)c1 (stereo not given),96.69%
4,CC1CN(Cc2nccn2C)CCN1c1ccc2nncn2n1 (stereo not given),2.712%
5,COCCc1noc(CN2CCCCC2Cn2cc(C)cn2)n1 (stereo not given),4.505%
6,Cc1ccc(C2CCCCCN2Cc2cn(C)nc2C)cc1 (stereo not given),6.787%
7,Cc1ccc(N2C(=O)N[C@@H]3CCN(C(=O)C4CC4)[C@@H]3C2=O)cc1,11.16%
8,CC(C)(C)c1nnc2n1C(C(=O)N1CCCC1)CC2 (stereo not given),107.6%
9,N#Cc1cccnc1NCc1cccnc1N1CCCCC1,16.56%
10,Cc1nsc(NC(=O)NC2CCCN(C)C2)n1 (stereo not given),-12.87%
11,O=C(CCC1CCCN(S(=O)(=O)C2CC2)C1)Nc1ccc(Cl)cc1 (stereo not given),0.5143%
12,O=C1CN(Cc2ccc(-c3ccccc3C(=O)O)cc2)CCN1,3.495%
13,OCCO[C@H]1C[C@@H](O)C12CCN(Cc1nc(C(F)(F)F)no1)CC2,99.64%
14,O=C(c1csc(-c2ccco2)n1)N1CCN2CCCCC2C1 (stereo not given),-12.72%
15,CS(=O)(=O)C1CCN(S(=O)(=O)c2ccc(F)c(F)c2)CC1,110.6%
16,O=S(=O)(Nc1ccc(N2CCOCC2)cc1)c1cccc(F)c1,2.423%
17,COCCNc1c(-c2ccc(Cl)cc2)c(=O)c1=O,106.9%
18,N#Cc1cc(NC(=O)c2ccsc2)ccc1N1CCC(O)CC1,-1.175%
19,O=S(=O)(c1cc(F)ccc1F)n1cc(Cl)cn1,95.85%
20,O=C(O)C(F)(F)F.O=C(c1cnccn1)N1CCCC2(CCN(Cc3ccsc3)CC2)C1,106.6%
21,O=C(CC1CCCCC1)N1CCN(C(=O)NCc2ccccn2)CC1,-2.156%
22,Cc1cccc(C)c1OCCCN1CCC(n2cncn2)CC1,115.1%
23,CC(C)[C@@H]1CN(Cc2ccsc2)C[C@H]1NS(=O)(=O)N(C)C,12.46%
24,CCS(=O)(=O)c1ncc(CN(C)Cc2ccc(C)o2)n1CCOC,-4.34%
25,O=C(CCNc1ncccn1)NCc1ccc(Br)s1,9.501%
26,O=C1CC(c2ccco2)c2sc(C(=O)O)c(-c3ccccc3)c2N1 (stereo not given),3.632%
27,O=C(c1ccc[nH]1)N1CCCC1c1nc(-c2ccccc2)n[nH]1 (stereo not given),3.184%

row,Compound,Percent Effect
1,O=C(CSc1nc2c(cnn2CCO)c(=O)[nH]1)NC1CCCCC1,119.1%
2,O=C(C1COc2ccccc2O1)N1Cc2cnn(CCO)c2C1 (stereo not given),-44.4%
3,Cc1nc(CN2CCN(C(C)c3nc(C4CC4)no3)CC2)no1 (stereo not given),103.1%
4,CNC(=O)C1(Cc2cc(C(C)C)no2)CCN(Cc2ccccn2)C1 (stereo not given),108.3%
5,CN1CCN([C@@H]2CN(C(=O)c3ccsc3)[C@@H]3CCCO[C@H]23)CC1,-4.041%
6,Cc1ccc(CNC(C)(C)c2noc(C(C)(C)C)n2)o1,107.5%
7,CCOCC1CN(C(=O)c2ccco2)Cc2nn(C)cc21 (stereo not given),6.633%
8,CCOc1ncccc1NC(=O)c1cc2c(s1)CCC2,-11.29%
9,Cc1ccc(N2CCN(Cc3ccccc3)C3(CCNCC3)C2=O)cn1.O=C(O)C(F)(F)F,-1.603%
10,O=C(NC1CC1)[C@@H]1C[C@@H]2CCN(Cc3ccoc3)C[C@@H]2O1.O=C(O)C(F)(F)F,102.1%
11,COC(=O)CSCc1noc(-c2ccc(Cl)cc2)n1,23.78%
12,COc1ccccc1OC1CCN(C(=O)C2CCCN(C)C2)CC1 (stereo not given),-2.238%
13,Nc1nc2c(c(N3CCC(CCn4cccn4)CC3)n1)CCNCC2,1.454%
14,CNC(=O)c1cccc(NC(=O)NCc2ccccc2)c1C,3.946%
15,CCn1ccnc1C1CCN(C(=O)Nc2ccc(OC)cc2)CC1,-6.796%
16,CCN1CCC(c2nc3ccc(NC(C)C)cn3n2)CC1.O=C(O)C(F)(F)F,-4.484%
17,Cc1nc(CN2C(=O)CC[C@@H]3[C@H]2CCN3C2CCOCC2)cs1.O=C(O)C(F)(F)F,88.53%
18,CNC(=O)[C@@H]1C[C@H](N)CN1Cc1cc2cc(C)cc(C)c2[nH]c1=O,27.32%
19,CNC(=O)[C@H]1C[C@@H]2CN(C(=O)c3ccoc3)C[C@@H]2N1S(C)(=O)=O,83.29%
20,Cc1nc(C)n(C2CCCN(C(=O)Cc3cn4ccccc4n3)C2)n1 (stereo not given),141.6%
21,O=C(c1cc(COc2ccc3c(c2)OCO3)[nH]n1)N1CC=CC1CO (stereo not given),-1.873%
22,CC(C)(C)NC(=O)CNC(=O)c1cccnc1Oc1cccnc1,-29.24%
23,O=C(c1coc(-c2ccccc2)n1)N1CCCCC1,-26.2%
24,COCCN1CCC(C(=O)N(C)Cc2cccc(Cl)c2)C1 (stereo not given),-62.62%
25,CC(C)c1ccc(CN2CCC3(CCCN(c4nncs4)C3)C2)cc1.O=C(O)C(F)(F)F (stereo not given),37.55%
26,CC(C)NC(=O)CNC(=O)OC(C)(C)C,-14.72%
27,O=C(c1cnc2c(cnn2C2CCCC2)c1)N1CCCSCC1,112.1%

row,Compound,Percent Effect
1,Cl.Cl.c1c(CN2CCCC2)nc2n1CCNC2,4.335%
2,Cc1ccc(CSc2nc(N)cc(NCC(=O)N3CCNCC3)n2)cc1,0.4693%
3,CN(C)C(=O)c1ccc(-c2cscn2)cc1,-9.809%
4,Fc1ccc(CC2CCN(Cc3nccs3)CC2)cc1,16.43%
5,CCN(CC)Cc1ccc(C(=O)NC2CCc3ccccc32)o1 (stereo not given),-6.624%
6,COc1ccc(CC(=O)Nc2c(C)nc(N3CCOCC3)nc2C)cc1,11.03%
7,Cl.Cn1nc(C2CCCN(Cc3ccccc3)C2)c2nccnc21 (stereo not given),128.3%
8,CCN(c1ccc(C(=O)N2CCCCC2)cc1)S(=O)(=O)CC,114.5%
9,CN(CCO)Cc1nnc(C2CCN(C(=O)CN3CCCC3)CC2)n1C,-20.27%
10,COCC1CN(Cc2ccncc2)Cc2nn(CC3CC3)cc21.O=C(O)C(F)(F)F.O=C(O)C(F)(F)F (stereo not given),-9.02%
11,CCN(CC1CCOC1)C(=O)Nc1ccc(N2CCCC2)nc1 (stereo not given),-5.429%
12,CC(C#N)CSc1ccccc1NCC(=O)Nc1ccccc1 (stereo not given),-8.038%
13,O=C(Cc1cccc(F)c1)N1CCCCC1c1ccn2ccnc2n1 (stereo not given),7.751%
14,CCCn1nc2c(cc1=O)CN(Cc1nnc(C3CC3)o1)CC2,20.46%
15,CCOCc1nc2c(c(N3CC=CC3)n1)CCN(Cc1ccco1)CC2,-6.095%
16,N#Cc1ccccc1N1CCN(C(=O)NCC(=O)N2CCCC2)CC1,-1.371%
17,Cc1cc2n(n1)CC(CNCCNC(=O)c1ccc(F)cc1)CN2 (stereo not given),-2.749%
18,CN(C)c1ncccc1CNC(=O)NCC(c1cccs1)N(C)C (stereo not given),101.5%
19,NC(=O)NC1(C(=O)N2CCc3c(Cl)cccc3C2)CCCCC1,-13.57%
20,COCCN1CC2(CCCN(C(=O)CCCc3cccs3)C2)CCC1=O (stereo not given),-3.205%
21,Cc1cc(NCc2nnc3n2CCC3)n2nc(C)c(C)c2n1,8.542%
22,COc1ccc(CN2CCN(c3ncc(Cl)cn3)CC2)cc1,-2.887%
23,CC[C@@]1(O)CCN(C(=O)c2cccc3cc(C)oc23)C[C@H]1O,10.55%
24,CC(=O)N1CCC(N2CCOC[C@H]2c2nc(-c3ccccc3)c[nH]2)CC1,-17.76%
25,COC(=O)CCCn1ccnc1-c1ccccc1,2.023%
26,CCN1CCOCC12CCN(C(=O)c1ccsc1)CC2.O=C(O)C(F)(F)F,-8.879%
27,CCC[C@@H]1CN(Cc2cc(OC)c3c(c2)OCO3)C[C@H]1C(=O)O,0.814%

row,Compound,Percent Effect
1,CCOCC(=O)NCCc1nc(C2CC2)cc(C(F)(F)F)n1,130.2%
2,CN(CCCNC(=O)c1ccccc1OCC(N)=O)CC(F)(F)F,8.203%
3,O=C(NCC1CCOCC1)[C@@H]1C[C@@H]2[C@@H](CCN2Cc2nccs2)O1.O=C(O)C(F)(F)F,97.65%
4,Cc1ccc(C(=O)N2CCC3(CC2)COC(COc2ccccn2)C3)o1.O=C(O)C(F)(F)F (stereo not given),2.842%
5,CC(C)COC[C@H]1CC[C@H]2[C@H](CCN2C(=O)c2ccncc2F)O1.O=C(O)C(F)(F)F,108.1%
6,Cc1ccc(N2CCCC(N3CCC(CO)CC3)C2=O)cc1 (stereo not given),-5.905%
7,Cc1cc(C[C@@H]2COC[C@@H]2NC(=O)CN2CCCN(C)CC2)on1,-4.417%
8,Cn1ccnc1CN1CCN(CC(=O)NCc2ccccc2F)CC1,129%
9,CSCCC(NC(=O)c1nc(SC)ncc1Cl)C(=O)O (stereo not given),130.6%
10,CN(CCNC(=O)N1CCN(Cc2ccon2)CC1)C1CCCC1,-5.523%
11,CN(C)C(=O)N1Cc2ccccc2C2(CCNCC2)C1.Cl,-11%
12,Cc1cccc(-c2nccnc2C2CCCN(C)C2)c1C (stereo not given),89.85%
13,Cc1occc1C(=O)N1CCOCC2(CCN(Cc3nccs3)C2)C1.O=C(O)C(F)(F)F (stereo not given),-1.117%
14,O=C(c1nc2c(s1)CCCN2CC1CC1)N1CCCC1,21.73%
15,Cc1nnc(-c2cccc(N3CCC(NC4CCSC4)CC3)c2)s1 (stereo not given),-9.983%
16,CCN1CCc2nc(N3CCOCC3)nc(NC(C)C)c2C1,-4.113%
17,Cc1csc2ncc(-c3ccnc(N4CCC[C@@H]4CO)n3)c(=O)n12,56.16%
18,COCCS(=O)(=O)N(Cc1ccsc1)c1ccccc1,-9.25%
19,Cc1cc(=O)[nH]c(=O)n1Cc1ccccc1,-6.606%
20,O=C(CN(Cc1ccccc1)CC1CCOCC1)Nc1nccs1,-5.546%
21,CN1CCN(Cc2c[nH]cn2)CC12CCC(=O)N(CC1CC1)CC2 (stereo not given),-17.33%
22,CCn1ncnc1C(NC(=O)CC1CCN(C(C)C)CC1)C1CC1 (stereo not given),-0.6358%
23,CN(Cc1ccccc1)C1(C(=O)NCC(N)=O)Cc2ccccc2C1,-1.712%
24,COCCS(=O)(=O)Nc1cc(Cl)ccn1,7.348%
